Laboratory results from PubChem BioAssay (Tox21).
Results filed as inconclusive are left out. Unmarked numbers belong to inactive results. Active and inactive are the calls of the source. Calls follow the shape of the dose curve; as a rule, active = well fitted inhibition curve with a large enough effect in the repeat runs; inconclusive = weak or mixed curves; inactive = no such curve, though single readings can be large or run the other way.

Assay: qHTS assay to identify small molecule antagonists of the estrogen related receptor (ERR) signaling pathway from Tox21 library (AID 1224848); also: nearly all actives have a fitted effect of over 50% in size
Details: ERR reporter cell line, luciferase antagonist mode, 18 h; series mostly up to 92.4 µM; activity, negative = inhibition: at the top concentration
Source text: U.S. Tox21 Program National Center for Advancing Translational Sciences [NCATS] NIH Chemical Genomics Center [NCGC] U.S. Environmental Protection Agency [EPA] National Institutes of Environmental Health Sciences [NIEHS] National Toxicology Program [NTP] U.S. Food and Drug Administration [FDA] Tox21 Assay Overview: Estrogen related receptors (ERRs), the first orphan nuclear receptors discovered, play an important role in the control of cellular energy metabolism. ERRs are required for high-energy production in response to the environmental challenges. ERR-alpha was also identified as an adverse marker for breast cancer progression; ERR-alpha-positive tumors have a poor prognosis. To screen and to identify environmental compounds that perturb the ERR signaling pathways could provide valuable information for potential therapeutic or preventive measures in the treatment of metabolic disease. For identifying ERR antagonists, ERR cell line (provided by NTP) has been used to screen Tox21 10K library.
Tox21 Assay Protocol Summary: The ERR cells were dispensed at 2,000 cells/5 ul/well in 1536-well white plates using a Multidrop dispenser. After the assay plates were incubated at a 37 C/5% CO2 incubator for 6 hours, 23 nL of compounds dissolved in DMSO, positive and negative controls or DMSO only was transferred to the assay plate by a pin tool. The plates were incubated at 37 C for 18 hours. 4 ul/well of One-Glo reagent was added into the assay plates using a Flying Reagent Dispenser. After 30-minute incubation at room temperature, the luminescence intensity in the plates was measured using a ViewLux plate reader.
% is scaled to controls: 0 for no effect and ±100 for the full control effect; potency is read from the fitted curve at half-maximal effect.

SMILES | activity, negative = inhibition | Potency
CC/C(=C\C(=N/O)C(N)=O)C(C)[N+](=O)[O-] (stereo not given) | 6.05% | 
CCN(CC)CCOC(=O)C1(c2ccccc2)CCCC1 | 0.98% [at 42.5 µM] | 
OCC1CC2CC1C1CCC(CO)C21 (stereo not given) | -1.35% | 
CC(CN)CCCN (stereo not given) | -3.6% | 
CCCCOC(=O)/C=C\C(=O)OCCCC | -11.7% | 
COC(=O)C(C)=O | -11.1% | 
C#CCOC(=O)[C@@H](C)Oc1ccc(Oc2ncc(Cl)cc2F)cc1 | -21.6% | 
CCCC[C@H]1CN(CC2CCOCC2)C(=O)OC12CCN(C1(C)CCN(C(=O)c3c(C)ncnc3C)CC1)CC2 | 0.173% | 
O=C(CCN1CCN2CCCC2C1)N1c2ccccc2Sc2ccc(Cl)cc21 (stereo not given) | -23.7% [at 19 µM] | 
C=CC(=O)OCCOC(=O)CCC(=O)O | 89.2% | 
CCCCCCCC/C=C\CCCCCCCC(N)=O | -6.49% | 
CCCCCOC(=O)c1ccc(O)cc1 | 54.4% | 
C=CCCCCCC | 8.06% | 
O=C(O)C(c1ccc(Cl)cc1)c1ccc(Cl)cc1 | -12.2% | 
Cc1ccc(C(N)=O)cc1N | -0.169% | 
CCOc1nc2cccc(C(=O)O)c2n1Cc1ccc(-c2ccccc2-c2nn[nH]n2)cc1 | 6.48% [at 42.5 µM] | 
C=CC[N+]1([C@H]2C[C@H]3[C@@H]4CC[C@H]5C[C@H](OC(C)=O)[C@@H](N6CCCCC6)C[C@]5(C)[C@H]4CC[C@]3(C)[C@H]2OC(=O)CC)CCCCC1 | -0.18% [at 42.5 µM] | 
Nc1ccc(C(=O)Nc2ccccc2N)cc1 | 39.2% [at 42.5 µM] | 
COc1ccc([C@@H]2Sc3ccccc3N(CCN(C)C)C(=O)[C@@H]2OC(C)=O)cc1 |  | 16.8 µM (active)
Nc1nc(N)c(-c2ccccc2)s1 | 5.25% [at 42.5 µM] | 

SMILES | activity, negative = inhibition | Potency
Cn1sccc1=O |  | 48.6 µM (active)
NC[C@H]1O[C@H](O[C@H]2[C@H](O)[C@@H](O[C@H]3O[C@H](CO)[C@@H](O)[C@H](N)[C@H]3O)[C@H](N)C[C@@H]2N)[C@H](O)[C@@H](O)[C@@H]1O | 17.9% [at 8.39 µM] | 
CCN(CC)CCNC(C(=O)OCCC(C)C)c1ccccc1 (stereo not given) | 0.164% [at 42.5 µM] | 
COc1cc(C(C)(C)C)c(O)c(C(C)(C)C)c1 | -6.9% | 
O=C(NN1CCCC1)NS(=O)(=O)c1ccc(Cl)cc1 | 9.95% [at 42.5 µM] | 
CC(=O)/C(C)=C/C1C(C)=CCCC1(C)C (stereo not given) | 9.22% | 
O=C(O)Cn1c(C(=O)Nc2nc(-c3ccccc3Cl)cs2)cc2ccccc21 | 19.1% [at 42.5 µM] | 
NCc1ccccc1 | 18.3% | 
CCCCCC/C=C/C=O | 3.05% | 
OC(CCN1CCCCC1)(c1ccccc1)C1CCCCC1 (stereo not given) | 4.16% [at 42.5 µM] | 
Cc1cccc(OCCOc2cccc(C)c2)c1 | 11.4% | 
CCN(CC)CCc1nc(-c2ccccc2)no1 | 1.31% [at 42.5 µM] | 
CN1CCN(C2=Nc3ccccc3Sc3ccc(Cl)cc32)CC1 | 1.87% [at 42.5 µM] | 
CN1CCC(=C2c3ccccc3CCc3sccc32)CC1 | -15.8% [at 42.5 µM] | 
CC(=O)OC/C=C/c1ccccc1 | 0.834% | 
NC(N)=N/N=C/c1c(Cl)cccc1Cl | -28% [at 42.5 µM] | 
CCOc1ccc(NC(=O)CC(C)=O)cc1 | -6.45% | 
CCOc1ccc2[nH]cc(C(=O)NCc3ccccc3)c(=O)c2n1 |  | 24.3 µM (active)
Cc1ccccc1N=Nc1ccc(N=Nc2c(O)ccc3ccccc23)c(C)c1 | 17.9% [at 42.5 µM] | 
CCN(CC)C(C)=O | 4.38% | 
